Measured values reported in the antibiotic and cytotoxicity screens of Wong et al. (2023).
About 3,300 (8.5%) of roughly 39,000 compounds were called active. The full list was thinned out, with actives kept by preference.

test system: HepG2; test: cytotoxicity call (relative viability < 0.9); conditions: 10 µM

| Structure (SMILES) | cytotoxicity call |
| --- | --- |
| COc1ccc(CN(C)C[C@H]2OCCCC[C@H](C)Oc3ccc(NS(=O)(=O)c4ccc(Cl)cc4)cc3C(=O)N([C@H](C)CO)C[C@H]2C)cc1 | inactive |
| C[C@H](CO)N1C[C@H](C)[C@H](CN(C)C(=O)c2cccnc2)Oc2cc(C#CC3(O)CCCC3)ccc2S1(=O)=O | inactive |
| COc1cc2c(cc1OC)C1Cc3ccc(OC)c(OC)c3CN1CC2 (stereo not drawn) | inactive |
| c1ccc(-n2ncc3c2ncn2nnnc32)cc1 | inactive |
| C/C=C/c1ccc([C@@H]2[C@H](CO)N(S(=O)(=O)Cc3ccccc3)C23CN(C(=O)C2CCOCC2)C3)cc1 | inactive |
| C[C@@H]1CCCCO[C@H](CN(C)C(=O)Nc2ccccc2)[C@H](C)CN([C@H](C)CO)C(=O)c2cc(NC(=O)c3ccncc3)ccc2O1 | inactive |
| Nc1cccc(-c2cccs2)c1 | inactive |
| COc1cccc2c1C(=O)c1c(O)c3c(c(O)c1C2=O)CC(O)(C(=O)CO)CC3OC1CC(N)C(O)C(C)O1.Cl (stereo not drawn) | active |
| OC[C@H]1O[C@@H](n2cnc3c(NCc4ccco4)ncnc32)[C@H](O)[C@@H]1O | active |
| C[C@H]1CCCCO[C@H](CN(C)S(=O)(=O)c2cn(C)cn2)[C@@H](C)CN([C@@H](C)CO)C(=O)c2cc(NS(=O)(=O)c3ccc(F)cc3)ccc2O1 | inactive |
| CCCNC(=O)C[C@H]1CC[C@@H]2[C@@H](COc3ccc(NC(=O)c4ccc5c(c4)OCO5)cc3C(=O)N2C)O1 | active |
| Cc1ccc2nc(-c3ccc(NC(=O)C4CCC4)cc3)sc2c1 | inactive |
| O=C(CS)NCCCCCCNC(=O)[C@@H]1C[C@@H]2C(=O)N3CCC[C@H]3C(=O)N2[C@@H]1c1cccc(OCCO)c1 | inactive |
| C[C@@H]1CN([C@@H](C)CO)C(=O)Cc2cc(NC(=O)Nc3ccc(F)cc3)ccc2O[C@H]1CN(C)Cc1ccc(-c2ccccc2)cc1 | active |
| Cc1ccc(C)c(S(=O)(=O)N2[C@@H]3CC[C@@H](C3)[C@H]2c2nc3cccc(OCc4ccc(F)cc4)c3[nH]2)c1 | inactive |
| C[C@H](CO)N1C[C@H](C)[C@H](CN(C)S(=O)(=O)c2ccccc2)Oc2ccc(NC(=O)c3ccncc3)cc2CC1=O | inactive |
| C[C@@H]1CCCCO[C@@H](CN(C)CC2CCCCC2)[C@@H](C)CN([C@H](C)CO)C(=O)c2cc(NC(=O)Nc3ccccc3)ccc2O1 | active |
| C[C@H]1CCCCO[C@@H](CN(C)Cc2ccc(Cl)c(Cl)c2)[C@@H](C)CN([C@@H](C)CO)C(=O)c2cc(NC(=O)Nc3ccc(C(F)(F)F)cc3)ccc2O1 | inactive |
| C[C@@H]1CCCCO[C@H](CN(C)Cc2ccc(Cl)c(Cl)c2)[C@H](C)CN([C@H](C)CO)C(=O)c2cc(NC(=O)CCC(F)(F)F)ccc2O1 | active |
| CN(C)CC#Cc1ccc([C@@H]2[C@@H](CO)N3C(=O)CN(C(=O)CN(C)C)C[C@@H]23)cc1 | inactive |

| Structure (SMILES) | cytotoxicity call |
| --- | --- |
| C[C@H](CO)N1C[C@H](C)[C@H](CN(C)C(=O)Nc2ccc(C(F)(F)F)cc2)Oc2c(NC(=O)Nc3ccccc3)cccc2C1=O | inactive |
| C[C@H]1CN([C@@H](C)CO)S(=O)(=O)c2ccc(C#CC3CCCC3)cc2O[C@@H]1CN(C)C(=O)Cc1ccncc1 | inactive |
| COc1ccc(S(=O)(=O)Nc2ccc3c(c2)C(=O)N([C@@H](C)CO)C[C@H](C)[C@H](CN(C)Cc2ccc(C(F)(F)F)cc2)OCCCC[C@@H](C)O3)cc1 | inactive |
| NC(=O)N1Cc2nccn2C[C@H](Cn2cncn2)C1 | inactive |
| CCO[C@@H]1OC(C(=O)N2CCN(Cc3ccccc3)CC2)=C[C@H](c2cn(C(C)=O)c3ccccc23)[C@H]1CCCOC(=O)NCCCCCC(=O)NO | inactive |
| C[C@@H]1CCCCO[C@@H](CN(C)S(=O)(=O)c2ccc(F)cc2)[C@H](C)CN([C@@H](C)CO)C(=O)c2cc(NC(=O)Cc3ccccc3)ccc2O1 | inactive |
| C[C@@H]1CN([C@@H](C)CO)C(=O)c2cccc(NC(=O)c3nc4ccccc4s3)c2O[C@@H]1CN(C)Cc1ccc(C(=O)Nc2ccccc2N)cc1 | active |
| CN1C(=O)c2cc(NC(=O)c3cccs3)ccc2OC[C@H]2O[C@H](CC(=O)NCCN3CCCCC3)CC[C@H]21 | inactive |
| Cc1ccccc1S(=O)(=O)N(C)C[C@@H]1Oc2ccc(NC(=O)Nc3ccc(Cl)c(Cl)c3)cc2CC(=O)N([C@@H](C)CO)C[C@@H]1C | active |
| C[C@@H]1CCCCO[C@H](CN(C)Cc2ccc(C(=O)O)cc2)[C@H](C)CN([C@H](C)CO)C(=O)c2cc(NC(=O)Nc3cccc4ccccc34)ccc2O1 | inactive |
| COc1ccc2c3c([nH]c2c1)[C@@H](CO)N(C[C@]13CCN(CC1)S(=O)(=O)C)C(=O)Nc1ccc(cc1)F | inactive |
| C[C@@H]1CN([C@H](C)CO)C(=O)c2cccc(NC(=O)Nc3ccc(F)cc3)c2O[C@H]1CN(C)C(=O)Nc1ccc(C(F)(F)F)cc1 | inactive |
| Cc1noc(C)c1S(=O)(=O)N(C)C[C@H]1OCCCC[C@H](C)Oc2ccc(NC(=O)Nc3ccc(C(F)(F)F)cc3)cc2C(=O)N([C@H](C)CO)C[C@@H]1C | inactive |
| O=C(C[C@@H]1C[C@@H]2c3cc(NS(=O)(=O)c4ccc(F)cc4)ccc3O[C@@H]2[C@H](CO)O1)NCCc1ccccc1 | inactive |
| C[C@H]1CN([C@@H](C)CO)C(=O)c2cc(NC(=O)Nc3ccccc3)ccc2O[C@H]1CN(C)C(=O)Nc1cccc2ccccc12 | inactive |
| CCNc1nc(NCC)nc(OCC#N)n1 | inactive |
| COc1ccc(NC(=O)Nc2ccc3c(c2)C(=O)N([C@@H](C)CO)C[C@H](C)[C@@H](CN(C)Cc2ccc(Oc4ccccc4)cc2)O3)cc1 | inactive |
| C[C@@H]1CCCCO[C@H](CN(C)S(C)(=O)=O)[C@H](C)CN([C@@H](C)CO)C(=O)c2cc(NC(=O)CCCN(C)C)ccc2O1 | inactive |
| O=C(C[C@@H]1C=C[C@H](NS(=O)(=O)c2ccc(F)cc2)[C@@H](CO)O1)N1CCC(Cc2ccccc2)CC1 | inactive |
| C[C@H](CO)N1C[C@H](C)[C@H](CN(C)Cc2ccc(C(F)(F)F)cc2)Oc2ccc(NC(=O)CCC(F)(F)F)cc2C1=O | inactive |

| Structure (SMILES) | cytotoxicity call |
| --- | --- |
| C[C@H](CO)N1C[C@H](C)[C@H](CN(C)Cc2ccc(C(=O)Nc3ccccc3N)cc2)Oc2c(NC(=O)C3CCCCC3)cccc2C1=O | inactive |
| C[C@@H]1CN([C@H](C)CO)C(=O)c2cccc(NS(C)(=O)=O)c2O[C@@H]1CN(C)C(=O)Nc1ccccc1 | inactive |
| O=C(C[C@@H]1C[C@@H]2c3cc(NS(=O)(=O)c4ccc(F)cc4)ccc3O[C@@H]2[C@H](CO)O1)NCC(F)(F)F | inactive |
| C[C@H](CO)N1C[C@H](C)[C@H](CN(C)Cc2ccc(Cl)c(Cl)c2)Oc2ccc(NC(=O)Cc3cn(C)c4ccccc34)cc2C1=O | inactive |
| COc1ccc(-c2cnc3c(c2)C(=O)N([C@@H](C)CO)C[C@H](C)[C@@H](CN(C)C(=O)C2CCOCC2)O3)cc1 | inactive |
| C[C@H](CO)N1C[C@H](C)[C@H](CN(C)C(=O)c2ccncc2)Oc2cc(C#C[C@@H](C)O)ccc2S1(=O)=O | inactive |
| C[C@H]1CN([C@@H](C)CO)C(=O)c2cc(NC(=O)CCCCCC(=O)Nc3ccccc3N)ccc2O[C@H]1CN(C)C(=O)Nc1ccc(C(F)(F)F)cc1 | active |
| N[C@H]1CCCC[C@@H]1N1C(=O)CSC1=O | inactive |
| C[C@@H]1CN([C@H](C)CO)C(=O)c2cc(NC(=O)Nc3ccc(C(F)(F)F)cc3)ccc2O[C@@H]1CN(C)Cc1ccncc1 | inactive |
| C[C@H](CO)N1C[C@H](C)[C@H](CN(C)Cc2ccc(Oc3ccccc3)cc2)Oc2ccc(NS(=O)(=O)c3ccc(F)cc3)cc2CC1=O | active |
| C[C@H](CO)N1C[C@H](C)[C@H](CN(C)C(=O)c2cnccn2)Oc2ncc(/C=C/c3ccccc3)cc2C1=O | inactive |
| O=C(C[C@H]1CC[C@H]2[C@@H](COC[C@@H](O)CN2S(=O)(=O)c2cccc(F)c2)O1)NCc1ccc2c(c1)OCO2 | inactive |
| COc1c2ccoc2c(OC)c2oc(=O)ccc12 | active |
| C/N=C1\S[C@@H](CC(=O)NC(C)C)C(=O)N1C | inactive |
| CCCCCCCCc1ccc(-c2ccc(C(=O)O)cc2)cc1 | inactive |
| COc1cc2c(cc1OC)CN(C(=O)[C@H]1[C@@H]3C(=O)O[C@@H](c4ccccc4)[C@@H](c4ccccc4)N3[C@@H](c3ccc(OCCO)cc3)[C@]13C(=O)Nc1ccc(C#CC4(O)CCCCCC4)cc13)CC2 | inactive |
| Cc1noc(C)c1NC(=O)N(C)C[C@@H]1Oc2c(NC(=O)Nc3ccc(C(F)(F)F)cc3)cccc2C(=O)N([C@H](C)CO)C[C@H]1C | inactive |
| CO[C@H](CN(C)S(=O)(=O)c1cn(C)cn1)[C@H](C)CN(C(=O)Nc1ccc(C(F)(F)F)cc1)[C@@H](C)CO | inactive |
| COc1ccc(S(=O)(=O)N(C)C[C@H]2Oc3ccc(NC(=O)NC(C)C)cc3CC(=O)N([C@@H](C)CO)C[C@H]2C)cc1 | inactive |
